From PubChem BioAssay (NCATS) come the findings set out here.

The structures appear in SMILES notation. Values without a mark were called inactive. Results filed as inconclusive are left out. Active and inactive are the calls of the source. Unless noted, calls come from the whole dose curve; as a rule, active = well fitted curve in the direction sought with a large enough effect; inconclusive = small, poorly fitted or top-dose-only effect, or another doubt; inactive = no such curve, though single readings can be large; an effect the other way counts as inactive or inconclusive.

Test [1] has as its target Lysosomal acid glucosylceramidase (Homo sapiens) (UniProt P04062). In words: Glucocerebrosidase-p2 (AID 348; in the data active = potency below about 10 µM; note: potency is the fitted concentration of half-maximal effect). The following applies: purified GBA, blue fluorogenic substrate, 40 min. Put shortly: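 Compounds titrated from 0.6 nM upwards against 0.2 nM enzyme in pH 5.9 citric acid/KH2PO4, taurocholate, tween-20; blue fluorogenic substrate 80 uM, 40 min room temperature, stopped and read Ex 365/Em 440 for AC50.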

Test [2] in a line: AP1 Signaling Pathway (AID 357; active = well fitted curve in either direction with a large enough effect, not every such curve was filed as active;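 note: ME-180 reporter cells stimulated with EGF at its EC50 level; % is set by controls: 0 for no effect and ±100 for the full control effect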). The following applies: ME-180 AP-1-bla reporter, EGF-induced, beta-lactamase ratio, 5 h; at 7.69 µM (top of the series) unless noted. Put shortly:
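A ratiometric CCF4 readout (405 nm excitation; 460 and 530 nm emission) quantified AP-1-driven beta-lactamase in ME-180 cells after 5 h with compound and EC50 EGF; AC50 values were derived for activators and inhibitors.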

For test [3], the target named is Cytochrome P450 1A2 (Homo sapiens) (UniProt P05177). The test can be described thus: p450-cyp1a2 (AID 410; calls by dose curve; note: potency is the fitted concentration of half-maximal effect). To be noted: recombinant CYP1A2, luciferin-ME demethylation, luminescence; series mostly up to 57 µM. Put shortly: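 Inhibition was calculated relative to 57 uM furafylline (full inhibition). The reaction used human CYP1A2 at 20nM with Luciferin-ME at its Km, 100uM, driven by an NADPH-regenerating system for 60 min at room temperature.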

Test [4] in a line: NFAT Signaling Pathway (AID 444; active = well fitted curve in either direction with a large enough effect, not every such curve was filed as active;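 note: carbachol stimulus at about its EC50 of 1 µM final; % is set by controls: 0 for no effect and ±100 for the full control effect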). The following applies: Jurkat NFAT-bla M1, carbachol, beta-lactamase ratio, 5 h; at 7.69 µM (top of the series) unless noted. In a few lines: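 Jurkat cells carrying an NFAT-driven β-lactamase reporter and co-transfected muscarinic M1 receptor were treated with compound plus carbachol (1 uM final, an EC50 level) for 5 h at 37 °C. CCF4 loading followed for 1 h at RT; 460/530 nm ratio gave %activity.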

The nature of test [5]: Stat Signaling Pathway (AID 446; active = well fitted curve in either direction with a large enough effect, not every such curve was filed as active;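 note: ME-180 cervical cancer cells given 40 pM IL-6 alongside compound; SIE-controlled beta-lactamase reporter measured as 460/530 nm FRET emission ratio; % is set by controls: 0 for no effect and ±100 for the full control effect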). The following applies: ME-180 (cervical carcinoma) SIE beta-lactamase reporter, IL-6 stimulated, 5 h; at 7.69 µM (top of the series) unless noted. Put shortly:
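ME-180 cells carrying a SIE-driven beta-lactamase reporter are stimulated with 40 pM IL-6 for 5 h at 37C in the presence of compound. The 460/530 nm FRET substrate ratio is read after 2.5 h at RT. Data are normalised to 300 pM IL-6 and to 125 nM JAK inhibitor controls.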

Test [6] has as its target Glucocorticoid receptor (Homo sapiens) (UniProt P04150). The test can be described thus: GR-GFP Redistribution (AID 450;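 active = compounds whose dose series gives a full or clear partial fitted curve of increased nuclear translocation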; note: potency is the fitted concentration of half-maximal effect). The following applies: U2OS GR-GFP nuclear translocation, laser cytometry, 2 h.
Test [7] shares this target. In words: GR-EFC Redistribution (AID 451; calls by dose curve; note: potency is the fitted concentration of half-maximal effect). To be noted: CHO-K1 GR-EFC translocation, beta-gal luminescence, 2 h. Put shortly:
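CHO-K1 cells stably expressing nuclear-localized β-gal enzyme acceptor and GR fused C-terminally to the enzyme donor fragment; ligand-driven nuclear translocation restores β-gal by complementation. Compounds titrated up to 46 uM final, 2 h at 37 °C; luminescence read.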

Test [8] addresses Mitogen-activated protein kinase 10 (Mus musculus) (UniProt Q61831). In words: JNK3 AlphaScreen Assay (AID 530; active = well fitted curve in either direction with a large enough effect, not every such curve was filed as active;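 note: kinase came from lysate of stimulated human HepG2 cells; % is set by controls: 0 for no effect and ±100 for the full control effect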). The following applies: JNK3 lysate, c-Jun phosphorylation; series mostly up to 57.1 µM. In a few lines: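 JNK3 came from HepG2 lysates pre-activated with IL-1beta and TNF-alpha and phosphorylated biotinylated GST-cJun (1-79) at 10 uM ATP, pH 7.6, room temperature. Compounds were titrated. AlphaScreen signal used anti-phospho-cJun (Ser73) antibody.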

In test [9] the target is Cytochrome P450 3A4 (Homo sapiens) (UniProt P08684). In words: qHTS Assay for Activators of Cytochrome P450 3A4 (AID 885). Note: nearly all actives have a fitted effect of over 65% in size. The following applies: recombinant CYP3A4, Luciferin-PPXE luminescence, 60 min; series mostly up to 57.1 µM. In a few lines:
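Human CYP3A4 (20 nM) with Luciferin-PPXE at 25 uM (its KM) in 200 mM KPO4; 10 min compound preincubation, then NADPH regeneration and 60 min reaction at RT. Luciferin read by luminescence; normalized to 57 uM ketoconazole full inhibition.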

Test [10] has as its target Dual specificity protein kinase CLK4 (Homo sapiens) (UniProt Q9HAZ1). In words: qHTS Assay for Inhibitors of CDC-like Kinase 4 (Kinase-Glo Assay) (AID 1770). Note: nearly all actives have a fitted effect of over 65% in size. Note: potency is the fitted concentration of half-maximal effect. The following applies: recombinant Clk4, Kinase-Glo ATP depletion luminescence; series mostly up to 66.7 µM. In a few lines:
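25 nM Clk4 with 100 uM RS repeat peptide and 1 uM ATP (final) in Tris pH7.5, 10 mM MgCl2, 4.5 h at room temperature. Remaining ATP measured by Kinase-Glo luciferase luminescence.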

The target is the same in test [11]. In words: qHTS Assay for Inhibitors of CDC-like Kinase 4 (ADP-Glo Assay) (AID 1771). Note: nearly all actives have a fitted effect of over 70% in size. Note: potency is the fitted concentration of half-maximal effect. To be noted: recombinant CLK4, ADP-Glo luminescence; series mostly up to 80 µM. In a few lines:
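Kinase reaction: Clk4 at 25 nM, RS repeat peptide substrate at 100 uM, ATP at 1 uM, 1 hr, room temperature. Product ADP detected as luciferase signal via ADP-Glo.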
Background: Quantitative high-throughput screening tests each substance at several concentrations.

Test [12] shares this target. The test can be described thus: qHTS Assay for Inhibitors of CDC-like Kinase 4 (ADP-FP Assay) (AID 1795). Note: nearly all actives have a fitted effect of over 60% in size. Note: potency is the fitted concentration of half-maximal effect. To be noted: Transcreener ADP fluorescence polarization; series mostly up to 50 µM. In a few lines: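 Recombinant Clk4 (6.25 nM) phosphorylated 100 uM RS repeat peptide with 1 uM ATP in 25 mM Tris pH 7.5, 10 mM MgCl2, 0.5 mM EGTA, 2.5 mM DTT, 0.01% Triton X-100 for 1 h. ADP was detected by Transcreener ADP2 competitive fluorescence polarization after 30 min at room temperature.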

Test [13] deals with Ubiquitin carboxyl-terminal hydrolase 1 (Homo sapiens) (UniProt O94782). In words: Inhibitors of USP1/UAF1: Pilot qHTS (AID 504865).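 Note: rhodamine fluorescence freed from ubiquitin-rhodamine substrate followed over time; top concentration of the series differs between compounds; % is set by controls: 0 for no effect and ±100 for the full control effect; nearly all actives have a fitted effect of over 35% in size.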 The following applies: purified USP1/UAF1, Ub-rhodamine cleavage fluorescence; series mostly up to 54.9 µM. In a few lines:
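USP1/UAF1 complex at 1 nM preincubated 15 min at room temperature with compound, then Ub-Rho substrate added at 150 nM final. Fluorescence (480/540 nm) read kinetically in 50 mM HEPES pH 7.8, 0.5 mM EDTA, 1 mM TCEP, 0.1 mg/ml BSA, 0.01% Tween-20.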

Test [14] in a line: Primary qHTS for small molecule stabilizers of the endoplasmic reticulum resident proteome: Secreted ER Calcium Modulated Protein (SERCaMP) assay (AID 1508630). Note: % is set by controls: 0 for no effect and ±100 for the full control effect. To be noted: SH-SY5Y GLuc-SERCaMP (Gaussia luciferase released on ER calcium loss) secretion, thapsigargin, luminescence; series mostly up to 38.4 µM. Put shortly:
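GLuc-SERCaMP-expressing SH-SY5Y cells, pretreated 16 h with compound, are challenged with thapsigargin to empty ER calcium stores; after 4 h, coelenterazine is added directly to the medium and luminescence is imaged.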

Test [15] deals with Cytochrome P450 2D6 (Homo sapiens) (UniProt P10635). The test can be described thus: qHTS Assay for Inhibitors and Substrates of Cytochrome P450 2D6 (AID 891). Note: potency is the fitted concentration of half-maximal effect; nearly all actives have a fitted effect of over 60% in size. To be noted: recombinant CYP2D6, luciferin-ME EGE luminescence; series mostly up to 57.1 µM. Put shortly: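 Human CYP2D6 (5 nM) with 30 uM Luciferin-ME EGE (at Km) in 100 mM KPO4, compound preincubated 10 min, then NADPH regeneration system for 60 min at room temperature. Luciferin read by luminescence; normalized to 1.43 uM quinidine.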

Test [16] deals with 3',5'-cyclic-AMP phosphodiesterase 4B (Homo sapiens) (UniProt Q07343). The test can be described thus: qHTS Assay for Inhibitors of PDE-IV (AID 607; active = well fitted activation curve with a large enough effect in the main read-out, with a control signal flat, not every such curve was filed as active; note: % of control where 0% means no effect). To be noted: HEK293 ACTOne CNG channel cells, membrane potential fluorescence; series mostly up to 22.9 µM. In a few lines: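 HEK293 ACTOne cells with CNG channel (1000/well), endogenous PDE4; membrane potential dye, compounds up to 22.9 uM final. Fluorescence Ex 535/Em 590; RO 20-1724 (100 uM final) as reference.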

Test [17] has as its target Cytochrome P450 2C19 (Homo sapiens) (UniProt P33261). The test can be described thus: qHTS Assay for Inhibitors and Substrates of Cytochrome P450 2C19 (AID 899). Note: potency is the fitted concentration of half-maximal effect; nearly all actives have a fitted effect of over 60% in size. The following applies: recombinant CYP2C19, luciferin-H EGE luminescence; series mostly up to 57.1 µM. In a few lines:
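NADPH-dependent conversion of Luciferin-H EGE (10uM, at KM) by 5nM enzyme in 50mM KPO4, 60 min at 37C following 10 min compound preincubation. Stopped with luciferin detection buffer; luminescence read after 20 min.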

Test [18] has as its target Cytochrome P450 2C9 (Homo sapiens) (UniProt P11712). The test can be described thus: qHTS Assay for Inhibitors and Substrates of Cytochrome P450 2C9 (AID 883). Note: potency is the fitted concentration of half-maximal effect; nearly all actives have a fitted effect of over 60% in size. To be noted: recombinant CYP2C9, luciferin-H luminescence, 60 min; series mostly up to 57.1 µM. Put shortly:
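A luminogenic readout tracked human CYP2C9 (10nM) converting deoxyluciferin (100uM, at KM) in 25mM KPO4 during 60 min at 37C with regenerated NADPH. Values normalized to 57uM sulphaphenazole as complete inhibition.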

In test [19] the target is Cytochrome P450 3A4 (Homo sapiens) (UniProt P08684). The test can be described thus: qHTS Assay for Inhibitors and Substrates of Cytochrome P450 3A4 (AID 884). Note: potency is the fitted concentration of half-maximal effect; nearly all actives have a fitted effect of over 50% in size. To be noted: recombinant CYP3A4, Luciferin-PPXE luminescence; series mostly up to 57.1 µM. In a few lines: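 20 nM human CYP3A4 with 25 uM Luciferin-PPXE (at KM) in 200 mM KPO4, preincubated 10 min with compound; NADPH regeneration started a 60 min RT reaction. Luciferin detected by luminescence, normalized to 57 uM ketoconazole as full inhibition.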
Sequence of Cytochrome P450 3A4 (Homo sapiens) (P08684 whole entry, looked up): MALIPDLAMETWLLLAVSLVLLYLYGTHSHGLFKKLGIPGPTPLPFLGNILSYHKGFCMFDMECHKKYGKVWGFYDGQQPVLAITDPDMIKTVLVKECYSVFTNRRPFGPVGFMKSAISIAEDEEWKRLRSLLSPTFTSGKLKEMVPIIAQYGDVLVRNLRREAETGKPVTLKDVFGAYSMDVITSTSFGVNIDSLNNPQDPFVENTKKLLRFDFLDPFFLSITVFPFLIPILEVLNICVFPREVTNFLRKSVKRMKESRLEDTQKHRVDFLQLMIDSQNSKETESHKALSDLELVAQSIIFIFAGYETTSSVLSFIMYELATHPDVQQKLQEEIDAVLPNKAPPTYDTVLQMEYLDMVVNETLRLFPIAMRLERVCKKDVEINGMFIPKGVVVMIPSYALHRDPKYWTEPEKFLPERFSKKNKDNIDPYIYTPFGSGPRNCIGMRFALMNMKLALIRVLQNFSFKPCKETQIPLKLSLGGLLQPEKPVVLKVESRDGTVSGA

Sequence of Ubiquitin carboxyl-terminal hydrolase 1 (Homo sapiens) (O94782 whole entry, looked up): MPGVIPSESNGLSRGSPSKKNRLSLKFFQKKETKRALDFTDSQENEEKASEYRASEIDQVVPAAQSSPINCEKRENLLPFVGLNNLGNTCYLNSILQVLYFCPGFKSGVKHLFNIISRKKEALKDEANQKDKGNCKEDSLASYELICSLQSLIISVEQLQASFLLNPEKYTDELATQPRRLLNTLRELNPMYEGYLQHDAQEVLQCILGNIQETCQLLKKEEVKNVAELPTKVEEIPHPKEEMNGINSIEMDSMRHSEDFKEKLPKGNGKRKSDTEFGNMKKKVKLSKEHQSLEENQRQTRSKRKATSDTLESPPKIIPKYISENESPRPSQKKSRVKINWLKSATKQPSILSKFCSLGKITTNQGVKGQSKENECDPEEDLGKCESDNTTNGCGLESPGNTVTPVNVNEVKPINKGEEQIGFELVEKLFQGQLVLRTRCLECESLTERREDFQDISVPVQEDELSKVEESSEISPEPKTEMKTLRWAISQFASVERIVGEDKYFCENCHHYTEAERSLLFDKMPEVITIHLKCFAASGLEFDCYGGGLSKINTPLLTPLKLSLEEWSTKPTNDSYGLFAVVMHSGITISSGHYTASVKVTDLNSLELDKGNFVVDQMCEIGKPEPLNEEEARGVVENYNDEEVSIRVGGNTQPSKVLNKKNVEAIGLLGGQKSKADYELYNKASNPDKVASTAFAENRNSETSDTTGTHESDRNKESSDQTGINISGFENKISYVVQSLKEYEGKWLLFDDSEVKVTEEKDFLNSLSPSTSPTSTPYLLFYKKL
Sequence of Glucocorticoid receptor (Homo sapiens) (P04150 whole entry, looked up): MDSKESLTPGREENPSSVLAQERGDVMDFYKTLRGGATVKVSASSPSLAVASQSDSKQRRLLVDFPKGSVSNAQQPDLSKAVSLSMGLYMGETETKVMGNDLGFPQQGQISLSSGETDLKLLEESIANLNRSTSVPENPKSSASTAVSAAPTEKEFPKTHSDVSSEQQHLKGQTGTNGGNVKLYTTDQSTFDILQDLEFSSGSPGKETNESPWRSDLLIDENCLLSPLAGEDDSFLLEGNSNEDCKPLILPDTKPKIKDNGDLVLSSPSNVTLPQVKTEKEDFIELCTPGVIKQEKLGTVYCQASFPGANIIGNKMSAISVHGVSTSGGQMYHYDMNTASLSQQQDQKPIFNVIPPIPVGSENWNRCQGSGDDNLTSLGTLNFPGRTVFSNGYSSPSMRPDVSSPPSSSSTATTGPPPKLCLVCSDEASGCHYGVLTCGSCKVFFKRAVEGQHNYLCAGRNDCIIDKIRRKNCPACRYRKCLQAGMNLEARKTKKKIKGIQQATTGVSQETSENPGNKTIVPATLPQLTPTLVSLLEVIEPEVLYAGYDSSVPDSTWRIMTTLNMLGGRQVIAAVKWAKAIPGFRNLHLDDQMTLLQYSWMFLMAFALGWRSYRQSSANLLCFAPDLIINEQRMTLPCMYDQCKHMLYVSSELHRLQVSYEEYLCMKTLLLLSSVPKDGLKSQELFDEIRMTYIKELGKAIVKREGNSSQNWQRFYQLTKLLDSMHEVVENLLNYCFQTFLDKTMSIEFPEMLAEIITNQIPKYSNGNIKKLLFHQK
Sequence of Dual specificity protein kinase CLK4 (Homo sapiens) (Q9HAZ1 whole entry, looked up): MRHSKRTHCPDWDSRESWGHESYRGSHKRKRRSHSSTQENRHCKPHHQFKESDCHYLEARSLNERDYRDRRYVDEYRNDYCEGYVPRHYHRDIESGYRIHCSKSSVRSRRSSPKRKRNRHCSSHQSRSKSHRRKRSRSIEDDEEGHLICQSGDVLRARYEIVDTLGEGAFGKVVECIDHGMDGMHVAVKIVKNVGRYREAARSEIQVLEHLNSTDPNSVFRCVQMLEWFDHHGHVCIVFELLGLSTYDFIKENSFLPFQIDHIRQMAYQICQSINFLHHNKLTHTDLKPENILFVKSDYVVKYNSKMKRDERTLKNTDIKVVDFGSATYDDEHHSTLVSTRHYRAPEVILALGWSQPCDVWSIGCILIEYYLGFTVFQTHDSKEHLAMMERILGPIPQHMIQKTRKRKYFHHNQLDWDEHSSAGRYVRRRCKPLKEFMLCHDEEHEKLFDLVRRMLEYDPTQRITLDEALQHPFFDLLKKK
Sequence of Cytochrome P450 1A2 (Homo sapiens) (P05177 whole entry, looked up): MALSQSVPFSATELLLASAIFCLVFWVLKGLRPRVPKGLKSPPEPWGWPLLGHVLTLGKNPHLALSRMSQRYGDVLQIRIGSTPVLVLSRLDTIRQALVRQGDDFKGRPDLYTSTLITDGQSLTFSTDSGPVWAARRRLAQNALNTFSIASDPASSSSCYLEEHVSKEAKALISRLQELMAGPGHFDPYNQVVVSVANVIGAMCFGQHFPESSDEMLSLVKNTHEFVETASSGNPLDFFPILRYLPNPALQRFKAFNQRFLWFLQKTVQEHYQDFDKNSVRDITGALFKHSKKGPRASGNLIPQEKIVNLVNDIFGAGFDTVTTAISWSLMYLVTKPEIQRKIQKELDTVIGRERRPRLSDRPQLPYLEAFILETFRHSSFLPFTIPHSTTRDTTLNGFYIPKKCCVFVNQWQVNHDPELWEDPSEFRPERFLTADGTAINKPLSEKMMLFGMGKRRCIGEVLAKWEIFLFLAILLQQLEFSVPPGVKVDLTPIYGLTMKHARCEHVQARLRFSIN
Sequence of Lysosomal acid glucosylceramidase (Homo sapiens) (P04062 whole entry, looked up): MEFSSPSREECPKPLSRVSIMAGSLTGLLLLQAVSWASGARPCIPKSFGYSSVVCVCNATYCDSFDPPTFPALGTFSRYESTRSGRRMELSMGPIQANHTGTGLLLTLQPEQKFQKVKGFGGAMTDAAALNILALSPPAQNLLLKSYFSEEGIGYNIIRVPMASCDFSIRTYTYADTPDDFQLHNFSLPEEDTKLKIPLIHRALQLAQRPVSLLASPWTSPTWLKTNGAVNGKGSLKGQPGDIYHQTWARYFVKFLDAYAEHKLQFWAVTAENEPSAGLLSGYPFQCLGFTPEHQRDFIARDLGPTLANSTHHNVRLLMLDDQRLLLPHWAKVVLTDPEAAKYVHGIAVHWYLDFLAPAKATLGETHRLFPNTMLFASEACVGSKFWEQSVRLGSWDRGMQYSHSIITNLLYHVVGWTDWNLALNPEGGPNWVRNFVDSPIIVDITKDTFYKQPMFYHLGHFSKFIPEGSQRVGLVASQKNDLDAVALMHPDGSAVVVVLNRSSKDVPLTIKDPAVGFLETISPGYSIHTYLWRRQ
Sequence of Cytochrome P450 2C19 (Homo sapiens) (P33261 whole entry, looked up): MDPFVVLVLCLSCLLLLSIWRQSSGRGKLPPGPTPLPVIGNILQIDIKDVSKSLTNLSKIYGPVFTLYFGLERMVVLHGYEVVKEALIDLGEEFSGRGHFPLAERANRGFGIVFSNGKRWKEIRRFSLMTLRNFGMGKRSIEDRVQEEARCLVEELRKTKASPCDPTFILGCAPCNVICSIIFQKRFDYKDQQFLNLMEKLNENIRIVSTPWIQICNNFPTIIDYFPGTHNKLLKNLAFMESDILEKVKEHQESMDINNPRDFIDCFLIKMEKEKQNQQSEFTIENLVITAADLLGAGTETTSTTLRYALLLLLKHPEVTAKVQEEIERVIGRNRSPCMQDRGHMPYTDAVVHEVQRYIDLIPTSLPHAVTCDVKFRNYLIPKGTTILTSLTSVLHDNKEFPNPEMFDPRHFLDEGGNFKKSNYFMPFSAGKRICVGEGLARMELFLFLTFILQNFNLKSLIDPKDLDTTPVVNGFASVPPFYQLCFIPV
Sequence of Cytochrome P450 2C9 (Homo sapiens) (P11712 whole entry, looked up): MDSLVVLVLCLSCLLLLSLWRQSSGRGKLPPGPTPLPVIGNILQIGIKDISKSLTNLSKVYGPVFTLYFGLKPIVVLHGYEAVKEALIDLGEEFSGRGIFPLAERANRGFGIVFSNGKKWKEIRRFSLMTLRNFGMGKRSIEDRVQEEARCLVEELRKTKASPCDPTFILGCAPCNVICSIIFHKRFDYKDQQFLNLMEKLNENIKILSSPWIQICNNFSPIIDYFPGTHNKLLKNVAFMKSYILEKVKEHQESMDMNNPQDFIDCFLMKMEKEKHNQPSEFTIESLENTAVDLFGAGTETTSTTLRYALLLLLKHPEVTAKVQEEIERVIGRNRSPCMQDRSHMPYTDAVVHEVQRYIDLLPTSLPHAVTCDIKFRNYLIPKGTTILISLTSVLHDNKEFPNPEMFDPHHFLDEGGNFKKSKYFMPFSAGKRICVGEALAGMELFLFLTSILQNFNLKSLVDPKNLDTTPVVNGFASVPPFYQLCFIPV

As to `CN(C)c1cc(-c2cccc(NS(C)(=O)=O)c2)ncn1`, the Potency is more than 11.4 µM in test [1], 1.26 µM (active) in [3], more than 46 µM in test [6] and more than 46 µM in test [7]. Further, the activity change, negative = inhibition is 3.12% in test [2] and 18.4% in test [4]. Also, the activity, negative = inhibition in test [5] is 1.39%. The Potency result in [8], in test [9], in test [10], in [11], in test [12] and in test [13] was “inactive” in each case. Moreover, the outcome in [14] was inactive.

Regarding `N#Cc1cccc(-c2nccc(NCc3ccccc3)n2)c1`, the Potency was more than 11.4 µM in test [1]; 0.501 µM (active) in test [3]; more than 46 µM in test [6]; more than 46 µM in test [7]; 7.94 µM (active) in test [15]; 14.1 µM (active) in [10]. Further, the results for the Potency in test [11] and in [12] were 14.1 µM (active) and 15.8 µM (active), respectively. The activity change, negative = inhibition in test [2] is -20.8%; in test [4], 13.6%. Also, in test [5], the activity, negative = inhibition is -6.24%. Further, the Potency entry in test [8] and in test [9] was “inactive” throughout. The result in test [14] was inactive.

Take `CN1CCN(c2ncc3ncc(=O)n(CCc4ccccc4)c3n2)CC1`: the Potency in test [1] is more than 11.4 µM; in test [3], 3.98 µM (active); in test [6], more than 9.22 µM; in test [7] it was more than 46 µM; in [17], 6.31 µM (active); in test [10], 25.1 µM (active). Also, the Potency in test [11] was 15.8 µM (active). In addition, the results for the activity change, negative = inhibition in [2] and in [4] were -5.68% and -2.1%, respectively. Moreover, the activity, negative = inhibition in test [5] was 9.6%. For the same compound, the Potency entry in test [8], in test [16], in test [9], in test [12] and in [13] was “inactive” throughout. Further, in [14], the outcome was inactive.

As to `N#CCCn1c(=O)c(-c2ccccc2)nc2cnc(Nc3ccccc3)nc21`, the Potency in test [1] is more than 11.4 µM; in [3] it was 0.794 µM (active). The activity change, negative = inhibition in [2] is -19.8%; in test [4] it was -16.9%. In addition, the activity, negative = inhibition in [5] is -23.1%. The Potency entry in [8], in test [10], in [11], in test [12] and in test [13] was “inactive” each time. The result in test [14] was inactive.

In the case of `COc1cccc(Cn2c(=O)c(-c3cccs3)nc3cncnc32)c1`, the Potency in test [1] is more than 11.4 µM; in test [3] it was 5.01 µM (active); in [6], more than 9.22 µM; in [7], more than 46 µM; in test [18], 2.51 µM (active); in [19], 5.01 µM (active). For the same compound, in [17], the Potency is 5.01 µM (active). The activity change, negative = inhibition is -13.8% in test [2] and -4.4% in test [4]. Also, the activity, negative = inhibition in test [5] was 0.799%. The Potency entry in test [8], in test [9], in [10], in test [11], in test [12] and in [13] was “inactive” throughout. Besides, the result in test [14] was inactive.

With `c1nc(NC2CC2)c2cc(-c3ccoc3)ccc2n1`, the Potency in [1] is more than 11.4 µM; in test [3] it was 0.794 µM (active); in test [6] it was more than 46 µM; in [7], more than 46 µM; in test [10], 0.794 µM (active); in test [11] it was 0.708 µM (active). Also, in test [12], the Potency is 0.178 µM (active). Moreover, the activity change, negative = inhibition was -18% in test [2] and 6.95% in [4]. For the same compound, the activity, negative = inhibition in test [5] is -16.7%. Besides, the Potency entry in test [8], in [9] and in test [13] was “inactive” in each case. For the same compound, the result in test [14] was inactive.
